Data as given in PubChem BioAssay (NCATS).
Results filed as inconclusive are left out. Activity calls are given as the source filed them. Calls follow the shape of the dose curve; as a rule, active = well fitted curve in the direction sought with a large enough effect; inconclusive = small, poorly fitted or top-dose-only effect, or another doubt; inactive = no such curve, though single readings can be large; an effect the other way counts as inactive or inconclusive.

Legend:
[1] = molecular target: Glutathione peroxidase 1 (Homo sapiens) (UniProt P07203); assay: Primary qHTS Assay for Inhibitors of Recombinant Selenoprotein Glutathione Peroxidase 1 (GPX1) (AID 1845191); also: nearly all actives have a fitted effect of over 65% in size
Summary of the method: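 GPX1 10 nM, GR 100 nM, GSH 1 mM, NADPH 0.5 mM, CHP 0.5 mM (final). 30-min cpd preincubation, RT. Ex340/Em450 read t=0, t=15 min.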

[2] = molecular target: Phospholipid hydroperoxide glutathione peroxidase GPX4 (Homo sapiens) (UniProt P36969); assay: Primary qHTS Assay for Inhibitors of Recombinant Selenoprotein Glutathione Peroxidase 4 (GPX4) (AID 1845192); also: nearly all actives have a fitted effect of over 65% in size
Summary of the method: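 qHTS, GR-coupled: GPX4 200 nM + cpd 30 min RT → GSH 1 mM, NADPH 0.5 mM, GR 100 nM → CHP 0.5 mM start; fluor 340/450 at t0 and t15 min; no-enzyme wells as control.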

[3] = molecular target: Luciferin 4-monooxygenase (Photinus pyralis) (UniProt P08659); assay: Primary firefly luciferase (FLuc) qHTS assay for identification of artifact compounds. (AID 1845220); also: nearly all actives have a fitted effect of over 60% in size; also: potency is read from the fitted curve at half-maximal effect
Summary of the method: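 In this counter-screen for luciferase artifacts, test compounds met substrate (10 uM each luciferin and ATP) before 10 nM enzyme started the reaction. Light output was measured 5 min later.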

[4] = test system: Nanoluciferase (engineered Oplophorus gracilirostris luciferase); assay: Primary Nanoluciferase (NLuc) qHTS assay for identification of artifact compounds. (AID 1845222); also: potency is read from the fitted curve at half-maximal effect
Summary of the method: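 Using secreted nanoluciferase in S16 culture medium (0.22 um filtered, 1:55 dilution), compounds were preincubated 15 min at RT. Signal was generated with Nano-Glo reagent (1:100) over 5 min.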

[5] = Primary redox qHTS assay for identification of artifact compounds. (AID 1845223)
Summary of the method: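 Redox-cycling detection via DTT (250 uM final) oxidation coupled to Amplex Red (25 uM)/HRP (250 mU/mL) in HBSS. 15 min preincubation plus 30 min after DTT, room temperature. Ex/Em 525/598 nm; 4-parameter Hill fit against DMSO and 10 uM DA3003.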

Measured: Potency

Chain of Phospholipid hydroperoxide glutathione peroxidase GPX4 (Homo sapiens) (P36969 whole entry, looked up): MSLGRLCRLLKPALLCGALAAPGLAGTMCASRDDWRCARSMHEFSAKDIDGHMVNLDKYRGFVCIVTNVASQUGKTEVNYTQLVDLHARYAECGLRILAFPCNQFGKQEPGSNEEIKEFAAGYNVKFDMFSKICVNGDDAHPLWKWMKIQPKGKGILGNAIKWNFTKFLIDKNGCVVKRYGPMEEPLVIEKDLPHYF
Chain of Glutathione peroxidase 1 (Homo sapiens) (P07203 whole entry, looked up): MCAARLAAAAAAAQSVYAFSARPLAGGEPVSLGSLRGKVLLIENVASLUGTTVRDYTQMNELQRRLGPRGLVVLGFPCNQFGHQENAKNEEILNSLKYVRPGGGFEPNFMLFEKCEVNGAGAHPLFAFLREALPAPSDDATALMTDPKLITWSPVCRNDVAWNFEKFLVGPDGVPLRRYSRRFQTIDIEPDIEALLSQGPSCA

COc1ccccc1C(=O)Nc1cc2c(cc1N1CCCC1)n(C)c(=O)n2C
inactive: all assays above

Cc1cc(-c2cc(OC(=O)c3ccccc3)ccc2Cl)cc2nnc(Nc3ccc(OCCN4CCCC4)cc3)nc12
inactive: all assays above

O=C(NS(=O)(=O)c1ccc(Br)s1)c1ccc(Cl)cc1Cl
active: [4] 6.75 µM
inactive: all other assays above

COc1ccc(N2CCN(C(=O)c3cc4c(s3)-c3ccccc3S(=O)(=O)C4)CC2)cc1
inactive: all assays above

C=C1/C(=C/C=C2\CCC[C@]3(C)[C@@H]([C@H](C)/C=C/[C@@H](C)C(C)C)CC[C@@H]23)C[C@@H](O)C[C@@H]1O
inactive: all assays above

C=C1C(=O)O[C@@H]2C[C@]3(C)[C@@H](CCC(C)O)[C@@H]3C[C@H]12 (stereo not given in full)
inactive: all assays above

COc1cc(CCO)ccc1O[C@@H]1O[C@H](CO)[C@@H](O)[C@H](O)[C@H]1O
inactive: all assays above

CN(C)CCN(Cc1ccccc1)C(=O)c1cc(-c2ccc(F)cc2)n2nc(C(C)(C)C)cc2n1
inactive: all assays above

CC[C@H](C(=O)Nc1ccccc1N1CCCC1)c1ccccc1
inactive: all assays above

COC(=O)c1ccc2c(c1)nc(NC(=O)c1ccccc1)n2CCCc1ccccc1
inactive: all assays above

C=C(C(=O)O)[C@@H]1CC=C(CCC(C)=O)[C@@H](C)CC1
inactive: all assays above

COc1cc(OC)c(NC(=O)c2ccc(Cc3cc4c(cc3C)C(C)(C)CCC4(C)C)o2)c(OC)c1
inactive: all assays above

C=C1C(=O)OC2C=C(C)CC/C=C(\CO)CC(O)C12 (stereo not given)
inactive: all assays above

COc1cccc(NCCC2(c3ccccc3)CC(C)(C)OC(C)(C)C2)c1
inactive: all assays above

C[C@@H](NC(=O)C(=O)c1c[nH]c2ccc([N+](=O)[O-])cc12)c1ccccc1
inactive: all assays above

C=CC(=O)N1CCC[C@@H](n2nc(-c3cccc(C(=O)Nc4ccc(C(C)C)c(C)c4)c3)c3c(N)ncnc32)C1
active: [3] 6.75 µM
inactive: all other assays above

COC(=O)C[C@H]1[C@]2(C)C3=C(C)[C@H](c4ccoc4)C[C@H]3O[C@@H]2[C@H](O)C2[C@](C)(C(=O)OC)C=CC(=O)[C@@]21C (stereo not given in full)
inactive: all assays above

Cn1cc(C2=C(c3coc4ccccc34)C(=O)NC2=O)c2cc(Br)ccc21
inactive: all assays above

CCN(CC)C(=O)C(c1ccccc1)N1CCN(c2ccc(NC(=O)c3ccccc3-c3cccnc3)cc2F)CC1 (stereo not given)
inactive: all assays above
